Data on 11 molecules can be found in PubChem BioAssay (NCATS).

SMILES strings stand for the structures. Records with an inconclusive call do not appear. Active and inactive are the calls of the source. Calls follow the shape of the dose curve; as a rule, active = well fitted inhibition curve with a large enough effect; inconclusive = small, poorly fitted or top-dose-only effect; inactive = flat fitted curve, though single readings scatter.

Chain of Calcium and integrin-binding protein 1 (Homo sapiens) (Q99828 whole entry, looked up): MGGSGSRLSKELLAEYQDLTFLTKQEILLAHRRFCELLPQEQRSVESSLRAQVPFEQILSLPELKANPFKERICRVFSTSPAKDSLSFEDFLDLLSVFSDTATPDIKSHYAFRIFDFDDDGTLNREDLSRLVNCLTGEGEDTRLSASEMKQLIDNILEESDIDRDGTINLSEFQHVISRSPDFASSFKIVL

The target of this assay is Calcium and integrin-binding protein 1 (Homo sapiens) (UniProt Q99828). Nature of the assay: Primary qHTS for Identification of Calcium Integrin Binding Protein 1 (CIB1) Competitor (AID 1508620).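 Also: GST tagged CIB1 binding a fluorescein labelled alphaIIb integrin peptide tracer; top concentration of the series differs between compounds.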 Particulars: CIB1-GST / FITC-alphaIIb peptide fluorescence polarization; series mostly up to 57.7 µM. In a few lines:
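CIB1-GST (1 uM final) and compound incubated 15 min at room temperature before adding FITC-alphaIIb peptide tracer (100 nM final). Competition for binding read by fluorescence polarization (ex 480, em 540) after another 15 min at room temperature.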
`CC(=O)N(C)c1cccc(-c2ccnc3c(C(=O)c4cccs4)cnn23)c1`: the result was inactive.

On to `CC(C)N[C@@H]1CCn2c(=O)[nH]c3cccc(c32)[C@@H]1O`, for which the outcome was inactive.

As for `CC(=Cc1csc(C)n1)[C@@H]1C[C@H]2O[C@@H]2CCC[C@H](C)[C@@H](O)[C@@H](C)C(=O)C(C)(C)[C@@H](O)CC(=O)O1`, the outcome was inactive.

`c1cc2c(cc1[C@H]1OC[C@H]3[C@H]1CO[C@H]3c1ccc3c(c1)OCO3)OCO2`: the outcome was inactive.

`COc1ccc2c(c1)[C@]13CCCCC1C(C2)N(C)CC3` (stereo partly specified): the outcome was inactive.

For the molecule `CC(C)(C)[C@]1(O)C[C@@H]2OC(=O)C[C@@]23C(=O)O[C@@H]2OC(=O)[C@H](O)C213` (stereo partly specified), the outcome was inactive.

Consider `COc1cccc2c1[C@]13CCN(CC4CC4)[C@H](C2)[C@]1(OC)CCC(=O)C3`, for which the outcome was inactive.

Take `C=CCON=C(C[C@H]1O[C@@H]2O[C@]3(C)CC[C@@H]4[C@H](C)CC[C@@H]([C@H]1C)[C@@]24OO3)[C@H]1O[C@@H]2O[C@]3(C)CC[C@H]4[C@H](C)CC[C@@H]([C@@H]1C)[C@@]24OO3`: the result was inactive.

For `C[C@]12CC[C@H](O)CC1=CC[C@H]1[C@H]3CCC(=O)[C@@]3(C)CC[C@@H]12`, the result was inactive.

Regarding `CCCN(CCC)c1c([N+](=O)[O-])cc(S(N)(=O)=O)cc1[N+](=O)[O-]`, the result was inactive.

With `CCC(=O)OC1CCC2C3CCC4=CC(=O)CC[C@@]4(C)C3CC[C@]12C` (stereo partly specified), the result was inactive.
